Reference: PubChem BioAssay (Tox21)
Records with an inconclusive call do not appear. Entries that show only a call come without a potency. Activity calls are given as the source filed them. Calls follow the shape of the dose curve; as a rule, active = well fitted inhibition curve with a large enough effect in the repeat runs; inconclusive = weak or mixed curves; inactive = flat fitted curve, though single readings scatter.
Potency is read from the fitted curve at half-maximal effect.

Experiment: qHTS assay to identify small molecule HDAC inhibitors (AID 1259364); also: nearly all actives have a fitted effect of over 45% in size
Conditions: HCT-116 HDAC-Glo I/II luminescence, 2 h; series mostly up to 92.4 µM
Text: U.S. Tox21 Program National Center for Advancing Translational Sciences [NCATS] NIH Chemical Genomics Center [NCGC] U.S. Environmental Protection Agency [EPA] National Institutes of Environmental Health Sciences [NIEHS] National Toxicology Program [NTP] U.S. Food and Drug Administration [FDA] Tox21 Assay Overview: Histone deacetylases (HDACs) are a group of epigenetic enzymes that regulate gene expression by histone deacetylation. HDACs are capable of introducing epigenetic modifications and such aberrations contribute to the onset and progression of several human diseases, thus making HDACs a popular therapeutic target. For identifying endogenous class I/II HDAC inhibitors a homogenous, luminogenic HDAC I/II cell based assay was used to measure the relative activity of class I and II HDACs from cells. Wild type HCT-116 cells were used to screen Tox21 libraries for identifying class I/II HDAC inhibitors.
Tox21 Assay Protocol Summary: HCT-116 cells were dispensed at 1,500 per well in 5uL of culture medium into white solid bottom 1536-well plates (Greiner Bio-One, Monroe, NC) using a Multidrop Combi (Thermo Scientific, Waltham, MA) dispenser. The assay plates were incubated at 37 C and 5% CO2 for an overnight, and then 23nL of compounds dissolved in DMSO and positive control were transferred using a Pintool station (Wako, San Diego, CA). The assay plates were incubated at 37C and 5% CO2 for 2hr. After compound treatment, 4uL of HDAC-Glo reagent (Promega Corporation, Madison, WI) was added to each well of the assay plates using Flying Reagent Dispenser (FRD, Aurora Discovery, San Diego, CA) and incubated the assay plates at room temperature for 30min. The luminescence signal was quantified using a ViewLux plate reader (Perkin Elmer, Shelton, CT).
With CCC[CH2][Sn]([CH2]CCC)([O]C(C)=O)[O]C(C)=O the Potency was “inactive”. For COC(=O)N(OC)c1ccccc1COc1ccn(-c2ccc(Cl)cc2)n1, the Potency was “inactive”. With Clc1ccc(C(Cl)(Cl)Cl)cc1Cl the Potency was 15 µM (active). With C=CC(=O)[O][Sn]([CH2]CCC)([CH2]CCC)[CH2]CCC the Potency was “inactive”. In the case of CC1CCCC1, the Potency is reported as “inactive”. For CCCCCCCc1ccc(O)cc1, the Potency was “inactive”. With CCC1(CC)C(=O)N=C(O)NC1=O the Potency was “inactive”. In the case of O.O.O.O=C([O-])[C@H]([O-])[C@@H]([O-])C(=O)[O-].O=C([O-])[C@H]([O-])[C@@H]([O-])C(=O)[O-].[K+].[K+].[Sb+3].[Sb+3], the Potency is reported as “inactive”. In the case of COc1nc(C)nc(NC(=O)NS(=O)(=O)c2ccccc2Cl)n1, the Potency is reported as “inactive”. For Nc1nc(N)nc(Cl)n1, the Potency was “inactive”. In the case of CCN(CC)CCN1C(=O)CN=C(c2ccccc2F)c2cc(Cl)ccc21, the Potency is reported as “inactive”. In the case of CCN(CC)Cc1nccn1-c1ccc([N+](=O)[O-])cc1C(=O)c1ccccc1Cl, the Potency is reported as “inactive”. In the case of Cc1ccc2cc3c(ccc4ccccc43)c3c2c1CC3, the Potency is reported as “inactive”. In the case of CC(=O)O.CC(=O)O.CC(=O)O.CC(=O)O.CC(=O)O.CC(=O)O.CC(=O)O.O.O.[Cr].[Cr].[Cr], the Potency is reported as “inactive”. For Clc1ccc(C(c2ccc(Cl)cc2)C(Cl)Cl)cc1, the Potency was “inactive”. With BrCCCBr the Potency was “inactive”. For ClC(Cl)C(Cl)(Cl)Cl, the Potency was “inactive”. In the case of CC(C)NCC(O)c1ccccc1Cl (stereo not given), the Potency is reported as “inactive”. In the case of C[C@@H]1CC2=CC(=O)CC[C@@H]2[C@H]2CC[C@@]3(C)[C@@H](CC[C@]3(C)O)[C@@H]21, the Potency is reported as “inactive”. In the case of NC1CCC(CC2CCC(N)CC2)CC1 (stereo not given), the Potency is reported as “inactive”. With O=S(=O)(NS(=O)(=O)C(F)(F)F)C(F)(F)F the Potency was “inactive”. For C=CCOC(=O)c1ccccc1N, the Potency was “inactive”. With c1ccc2nc(N3CCNCC3)ccc2c1 the Potency was “inactive”. For CC(=O)C(Cl)C(=O)N(C)C (stereo not given), the Potency was “inactive”. In the case of CC(C)c1c(CN(C)C(C)Cc2ccccc2)n(C)n(-c2ccccc2)c1=O (stereo not given), the Potency is reported as “inactive”. In the case of Cc1c([N+](=O)[O-])cc2c(c1[N+](=O)[O-])C(C)(C)CC2(C)C, the Potency is reported as “inactive”. With OCC(Br)CBr (stereo not given) the Potency was “inactive”. In the case of CCn1cc[n+](C)c1 (tested in a mixture with another compound), the Potency is reported as “inactive”. For CC1=C2C[C@H]3[C@@H](CC=C4C[C@@H](O)CC[C@@]43C)[C@@H]2CC[C@]12O[C@@H]1C[C@H](C)CN[C@H]1[C@H]2C, the Potency was “inactive”. In the case of COc1cnc(OC)n2nc(NS(=O)(=O)c3c(OCC(F)F)cccc3C(F)(F)F)nc12, the Potency is reported as “inactive”. In the case of CCCN, the Potency is reported as “inactive”. For CN1C(=O)[C@@H](NC(=O)c2cc3ccccc3[nH]2)N=C(c2ccccc2)c2ccccc21, the Potency was “inactive”. For O=C(N[C@H]1N=C(c2ccccc2F)c2cccc3c2N(CC3)C1=O)c1cc2ccccc2[nH]1, the Potency was “inactive”. For COP(=S)(OC)Oc1nc(Cl)c(Cl)cc1Cl, the Potency was “inactive”. In the case of CC1(C)[C@H](/C=C2\CCSC2=O)[C@@H]1C(=O)OCc1coc(Cc2ccccc2)c1, the Potency is reported as “inactive”. In the case of [O]=[Cr][O][Cr]=[O], the Potency is reported as “inactive”. With ClC1=C(Cl)[C@]2(Cl)[C@H]3[C@H]([C@@H]4C=C[C@H]3C4)[C@@]1(Cl)C2(Cl)Cl the Potency was “inactive”. In the case of O.O.O.O.O.O.O.O=S(=O)([O-])[O-].[Co+2], the Potency is reported as “inactive”. With CCNS(=O)(=O)C(F)(F)C(F)(F)C(F)(F)C(F)(F)C(F)(F)C(F)(F)C(F)(F)C(F)(F)F the Potency was “inactive”. For Nc1ccc(N=Nc2ccccc2)cc1, the Potency was 8.63 µM (active).
